# Experimental data reported in ChEMBL document CHEMBL3988442, “University of Dundee, Small-Polar-MMV Screening Library” (2021).
# About 13,000 (27%) of roughly 48,000 compounds showed an effect of 50% or more. Some of the results follow.
# Test system: Wolbachia pipientis
# Test: Anti-Wolbachia Cell-Based Screen
# Type: functional
# Design: scale not given: in the data most compounds retested in dose-response had high values
# Conditions: 5 µM
row,Structure (SMILES),Percent Effect [%]
1,Cc1nn(C)c(C)c1C1CCCN1CCCC#N (stereo unspecified),2.05
2,COC(=O)c1ccoc1CN(C1CC1)C1CCS(=O)(=O)C1 (stereo unspecified),104.7
3,Cn1nnc2c1CCN(C(=O)C1CCC1)C2COCCN1CCCC1.O=C(O)C(F)(F)F (stereo unspecified),-13.51
4,CCc1nnc2n1CCN(C(=O)c1ccc3[nH]cnc3c1)C2,-15.67
5,CCn1nccc1CNC(=O)C1CC1,8.516
6,CN(Cc1n[nH]c2c1CCCCC2)C(=O)c1cc(-c2cccn2C)n[nH]1,105.6
7,c1nc2c(c(N3CCOCC3)n1)CCNCC2,91.19
8,CNC(=O)C(C)(C)NC(=O)c1cc(OCC2CCC2)cc(C(=O)OC)c1,-3.572
9,Cc1ccc2nc(C)c(C)c(C(=O)N3CCS(=O)(=O)CC3)c2c1,7.171
10,CS(=O)(=O)c1nnc(NC(=O)CCc2ccc(Cl)s2)[nH]1,-11.44
11,CCCc1ccc(OC23CCCN(CC2)C3)c(OC)c1 (stereo unspecified),112.6
12,COc1ccc(CNC(=O)N2CCN(C)[C@@H]3CS(=O)(=O)C[C@@H]32)cc1,5.272
13,CN(C)c1ncccc1NC(=O)COCC1CC1,7.684
14,CN(C)c1ncnc2c1CCN(Cc1nccs1)CC2.O=C(O)C(F)(F)F,13.78
15,COCCNC(=O)c1cc2c(s1)CCN2S(C)(=O)=O,90.75
16,CCN(Cc1nnnn1C1CC1)c1cc(C)ccc1C,-3.19
17,Cc1nc(C)n(CC2CN(CCn3cccn3)CCO2)n1 (stereo unspecified),6.801
18,COCCN(Cc1ccccc1)c1cc(C)ncn1,-9.961
19,COCC(=O)N1CCC(Oc2cccc(C)c2)CC1,14.96
20,Cn1ccc(CN2CCC3(CC2)CC(Nc2cnccn2)CO3)n1.O=C(O)C(F)(F)F (stereo unspecified),4.568
21,CO[C@H]1CC[C@H]2[C@H]1OCCN2CCOCc1ccccc1.O=C(O)C(F)(F)F,-1.824
22,Cc1nc(CN2CCN(C(=O)COCc3ccccc3)CC2)no1,3.654

row,Structure (SMILES),Percent Effect [%]
1,O=C(c1ccccn1)N1C[C@@H]2CC[C@H](C1)N(C(=O)c1ccsc1)C2,-66.93
2,O=C(CS(=O)(=O)Cc1ccc(Br)cc1F)Nc1cn[nH]c1,-22.34
3,COCCN1CC[C@H](O)[C@@H]1Cc1ccccc1.O=C(O)C(F)(F)F,-7.454
4,Cc1cc(N(C)C)nc(N2CCn3c(nnc3C3CC3)C2)n1,-9.903
5,COc1ccc(C(=O)N(C)Cc2ncc(C)c(OC)c2C)c(OC)c1,77.44
6,Cc1ccc2nc3n(c2c1)[C@@H](CNC(=O)c1ccncc1)COC3,-11.4
7,CC(C)c1noc(CCNC(=O)C2COc3ccccc3C2)n1 (stereo unspecified),-14.38
8,Cc1cnn(C2CCCN(C(=O)c3ccc(O)nc3)C2)c1 (stereo unspecified),123.6
9,O=C(NC1CCN(c2ncccn2)CC1)c1cc2c(cc1O)CCCC2,1.017
10,CCc1n[nH]c(C(=O)NCCn2ccnc2C)c1C,12.68
11,O=C1CN(Cc2nnc(-c3ccc(Cl)cc3)o2)CCN1,-10.36
12,Cc1nc(O)cc(C2CCCN(C(=O)c3cccc(N(C)C)c3)C2)n1 (stereo unspecified),2.27
13,COc1ccc(NC(=O)CSc2nc(C)cc(C)n2)cn1,9.531
14,CCN(CC)C(=O)c1nc2c(s1)CCN(C(=O)CCC(=O)OC)CC2,-10.26
15,Cc1cscc1C(=O)Nc1cncnc1N(C)C,-5.667
16,CN1CCN2CCN(C(=O)c3cnn4cc(CCO)cnc34)CC2C1 (stereo unspecified),-3.17
17,O=C(Cc1ccccn1)N1CCN(C(=O)c2cccc3[nH]ncc23)CC1,0.8571
18,CCC(NC(=O)Nc1cc(F)c(OC)c(F)c1)c1noc(C)n1 (stereo unspecified),-7.836
19,O=S1(=O)CCC(N(Cc2nc(-c3ccccn3)no2)Cc2cccs2)C1 (stereo unspecified),124.4
20,CCc1cnc(N2CC[C@@H]3CN(C(=O)c4ccco4)CCO[C@@H]3C2)nc1,10.92
21,CC(C)(C)OC(=O)CNC(=O)CCc1nnc(-c2ccsc2)o1,-11.15
22,Cn1ccnc1CN1CCC2(CC1)CC(N1CCCC1)c1ccccc12 (stereo unspecified),116.8

row,Structure (SMILES),Percent Effect [%]
1,O=C(CC[C@@H]1CCCN2CCCC[C@H]12)NCCc1nc(O)cc(O)n1,-15.21
2,Cc1cc(C2CCC2)nc(N(C)Cc2ncccc2C)n1,22.22
3,CN(Cc1ccco1)C(=O)CN1C(=O)c2cc(Cl)c(Cl)cc2C1=O,81.66
4,Cc1cnc(N2CCC3(C2)C(=O)N(C)CCN3Cc2cccnc2)nc1.O=C(O)C(F)(F)F.O=C(O)C(F)(F)F (stereo unspecified),1.691
5,CC(NC(=O)N1CCN(c2ncccn2)CC1)c1ccc(C#N)cc1 (stereo unspecified),-9.134
6,CCc1nnc(CN2CCCC(c3cc(C(N)=O)[nH]n3)C2)o1 (stereo unspecified),123.6
7,CCCSCC(=O)Nc1ncn(CC(=O)N2CCCCCC2)n1,-27.1
8,CN(Cc1ccc2c(c1)OCO2)Cc1nc2c(cnn2C)c(=O)[nH]1,5.823
9,CCc1nnc(CN2CCOC(Cn3cc(C)cn3)C2)o1 (stereo unspecified),101
10,COCc1cc(N(Cc2ccsc2)C2CC2)n2ncnc2n1,-20.66
11,CN(C)Cc1nn(C)c2c1CN(C(=O)c1cccc(C#N)c1)C2,110.3
12,CCCN1CCN(Cc2cccc(OC)c2)[C@H]2CS(=O)(=O)C[C@H]21,-4.68
13,CCn1cc(CN2CCCC(c3[nH]ncc3S(C)(=O)=O)C2)cn1 (stereo unspecified),1.783
14,COc1ccc(SC(C)C(=O)N2CCC(O)CC2)cc1 (stereo unspecified),1.982
15,Cc1nc(Cc2ccc(F)cc2)cc(C2COCCN2)n1.Cl (stereo unspecified),104.2
16,O=c1c2cnc(N3CCCCC3)nc2ccn1-c1ccccc1F,37.48
17,CNc1nc(C2CCCCN2C(=O)COC)nc2c1CN(C)CC2 (stereo unspecified),112
18,CCOc1nc2cccnc2n(CC(=O)NCCOC)c1=O,-3.624
19,COCCN1CCO[C@@H]2CN(Cc3cc(OC)cc(OC)c3)C[C@@H]2C1.O=C(O)C(F)(F)F.O=C(O)C(F)(F)F,4.168
20,Cc1noc(NS(=O)(=O)c2ccc(Cl)s2)c1C,-16.85
21,CC(NC(=O)C1CCN(C(=O)C2CC2)CC1)c1nncn1C(C)C (stereo unspecified),-33.62
22,Cn1ncnc1NS(=O)(=O)c1ccccc1,-4.376

row,Structure (SMILES),Percent Effect [%]
1,O=C(N[C@@H]1CCC[C@@H](n2ccnc2)[C@@H]1O)c1ccc2c(c1)CCCC2,113.7
2,CCCc1nc(C)cc(N2CCC3(CCC(=O)N(CCOC)C3)CC2)n1,0.7545
3,C[C@@H](CO)Nc1cc(-c2cn[nH]c2)ncn1,112.5
4,O=C(O)C(F)(F)F.O=S(=O)(C1CC1)N1C[C@H](Oc2ccccn2)[C@H]2OCCC[C@H]21,9.296
5,CC(C)(C)C(C#N)NC(=O)c1ccc(Oc2cccnc2)cc1 (stereo unspecified),2.212
6,O=C(CCO)N1CCOC2(CCCN(C(=O)c3ccco3)C2)C1 (stereo unspecified),-2.214
7,COc1cc(CN(C)C(=O)NCc2cccc3c2OCO3)ccc1SC,-31.12
8,Cc1cnc(NC(=O)c2cccc(CN(C)Cc3ncccc3C)c2)s1,0.1885
9,CC(O)CN(CC(=O)NC(=O)NC1CC1)c1ccccc1 (stereo unspecified),10.44
10,CN(C)CC1(O)CCCN(C(=O)Cn2ccc3ccccc32)CC1 (stereo unspecified),-35.57
11,CC(NC(=O)Cn1cccnc1=O)c1ccc(C(F)(F)F)cc1 (stereo unspecified),-2.849
12,CCOc1ccc(CN2CCN(C(=O)c3ccc(C)n3C)CC2)cc1,6.046
13,CNC(=O)Cc1ccccc1NC(=O)N[C@H]1c2ccccc2C[C@H]1O,73.79
14,O=C(C1CCOCC1)N1CCc2ncnc(-c3ccccc3)c2CC1,-2.988
15,CCOCc1ncn2c1CN(C(=O)Nc1ccccc1)CC2,106.5
16,O=C(Cn1cccnc1=O)NC(Cc1ccsc1)c1cccnc1 (stereo unspecified),105
17,CC(=O)N1CCC2(CC1)CC(Oc1ccccc1)CO2 (stereo unspecified),-5.824
18,CC1CCN(S(=O)(=O)N2Cc3ccccc3C[C@H]2C(N)=O)CC1,91.1
19,Cc1cc(N2CCCC(N(C)C)C2)n2nc(C)cc2n1 (stereo unspecified),4.471
20,COCCCNC(=O)NCc1nc(C)c(C)o1,1.858
21,Cc1cc(F)cc(CN2CCCn3nc(CNS(C)(=O)=O)cc3C2)c1,-6.917
22,Cc1ccc2c(c1)OCCCC2NC1CCN(C)CC1 (stereo unspecified),11.04

row,Structure (SMILES),Percent Effect [%]
1,COc1ccc(CNC(=O)NCc2cc(C)oc2C)cc1,2.864
2,COCCCNC(=O)c1c(C)noc1C(C)C,99.64
3,CC(C)N1CCCC2(CCN(C(=O)CCCn3cncn3)C2)C1=O (stereo unspecified),0.7052
4,CN(C)C(=O)CCc1cncc(C2CCCN2Cc2ccccn2)n1 (stereo unspecified),97.92
5,CCOCC(=O)N1C[C@H]2CC[C@@H]1CN(C(=O)c1ccncc1)C2,-0.6982
6,CC(O)CN1CCN(C(=O)c2cnn(-c3ccc(Cl)cc3)c2)CC1 (stereo unspecified),-6.081
7,c1cnc2c(CN3CCCCC3c3ccncn3)cnn2c1 (stereo unspecified),72.9
8,O=C1COc2cc(C(=O)NS(=O)(=O)c3ccccc3F)ccc2N1,-1.273
9,CCc1cc(C(=O)N2CCCC(c3[nH]ncc3S(C)(=O)=O)C2)no1 (stereo unspecified),122.4
10,CCN(Cc1ccccc1)C(=O)CCN1CC(O)C1,89.96
11,O=C(NCC1CC1)[C@@H]1CC[C@@H]2[C@@H](CCN2CCOCc2ccccc2)O1,-46.75
12,CCOc1ccc(OCc2nccc(-c3cc(C(=O)O)ccn3)n2)cc1,-79.36
13,Cn1cc(C(=O)N[C@@H]2CN(Cc3cccs3)[C@@H]3CCCO[C@@H]32)cn1.O=C(O)C(F)(F)F,-10.01
14,O=C1CC(NCc2cccc(O)c2)CN1CCc1cccc(Cl)c1 (stereo unspecified),126.2
15,Cc1ccnc(N2Cc3cnn(Cc4ccc(F)cc4)c3C2)n1,-9.844
16,C1CC(c2noc(C3CC3)n2)CN(CCOCC2CC2)C1 (stereo unspecified),14.88
17,CN(Cc1cn2c(n1)CN(C(=O)N(C)C)CC2)Cc1ccco1,3.747
18,N#Cc1cccnc1NCCC1CCN(CC(F)(F)F)CC1,-14.98
